Experiment [1] addresses Lysosomal acid glucosylceramidase (Homo sapiens) (UniProt P04062). As to the kind of experiment: Glucocerebrosidase-p2 (AID 348; in the data active = potency below about 10 µM; note: potency is the fitted concentration of half-maximal effect). Particulars: purified GBA, blue fluorogenic substrate, 40 min. The gist of the method: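 Compounds titrated from 0.6 nM upwards against 0.2 nM enzyme in pH 5.9 citric acid/KH2PO4, taurocholate, tween-20; blue fluorogenic substrate 80 uM, 40 min room temperature, stopped and read Ex 365/Em 440 for AC50.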

Experiment [2] has as its target Cytochrome P450 1A2 (Homo sapiens) (UniProt P05177). As to the kind of experiment: p450-cyp1a2 (AID 410; calls by dose curve; note: potency is the fitted concentration of half-maximal effect). Particulars: recombinant CYP1A2, luciferin-ME demethylation, luminescence; series mostly up to 57 µM. Put shortly:
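Luminescent readout of luciferin formed from Luciferin-ME by human CYP1A2; data normalized against complete inhibition by 57 uM furafylline. Enzyme 20nM, substrate 100uM at Km, 100mM KPO4 buffer, 60 min reaction at room temperature.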

Experiment [3] concerns the target Glucocorticoid receptor (Homo sapiens) (UniProt P04150). In words: GR-GFP Redistribution (AID 450;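 active = compounds whose dose series gives a full or clear partial fitted curve of increased nuclear translocation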; note: potency is the fitted concentration of half-maximal effect). Particulars: U2OS GR-GFP nuclear translocation, laser cytometry, 2 h.
For experiment [4] the target is unchanged. As to the kind of experiment: GR-EFC Redistribution (AID 451; calls by dose curve; note: potency is the fitted concentration of half-maximal effect). Particulars: CHO-K1 GR-EFC translocation, beta-gal luminescence, 2 h. The gist of the method: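 CHO-K1 cells expressing nuclear EA and GR-ED fragments of b-gal; compounds titrated up to 46 uM final, 2 h at 37 C. GR nuclear translocation read as complemented b-gal luminescence after 1 h RT detection.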

Experiment [5] has as its target Mitogen-activated protein kinase 10 (Mus musculus) (UniProt Q61831). As to the kind of experiment: JNK3 AlphaScreen Assay (AID 530; active = well fitted curve in either direction with a large enough effect, not every such curve was filed as active;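 note: kinase came from lysate of stimulated human HepG2 cells; signal reports phosphorylation of biotinylated GST-cJun 1-79 at Ser73 with 10 µM ATP; % is set by controls: 0 for no effect and ±100 for the full control effect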). Particulars: JNK3 lysate, c-Jun phosphorylation; series mostly up to 57.1 µM. Put shortly:
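Pre-activated (IL-1β/TNFα) JNK3 in HepG2 lysates phosphorylates biotin-GST-cJun(1-79), 10 uM ATP; anti-phospho-cJun(Ser73) AlphaScreen read at room temperature, pH 7.6 Tris buffer. Compounds pre-incubated 15 min as titrations.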
For orientation: Bead proximity is the source of the signal in Alpha formats.

Experiment [6] concerns the target 3',5'-cyclic-AMP phosphodiesterase 4B (Homo sapiens) (UniProt Q07343). As to the kind of experiment: qHTS Assay for Inhibitors of PDE-IV (AID 607; active = well fitted activation curve with a large enough effect in the main read-out, with a control signal flat, not every such curve was filed as active; note: % of control where 0% means no effect). Particulars: HEK293 ACTOne CNG channel cells, membrane potential fluorescence; series mostly up to 22.9 µM. The gist of the method:
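HEK293 ACTOne cells with CNG channel (1000/well), endogenous PDE4; membrane potential dye, compounds up to 22.9 uM final. Fluorescence Ex 535/Em 590; RO 20-1724 (100 uM final) as reference.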
(In general: In qHTS, concentration-response curves come from the screen itself.)

Experiment [7] can be described thus: qHTS Assay for Lipid Storage Modulators (AID 1519; calls by dose curve). Particulars: Drosophila S3 cells, BODIPY lipid droplet/cell ratio, laser cytometry, cells loaded with oleic acid; for activity change, negative = inhibition: at 57.5 µM (top of the series). Put shortly:
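Cells seeded at 5,000 per well were treated with compounds over a concentration series and loaded with oleic acid (400 uM, as added). Lipid droplet fluorescence (488 nm excitation, 500-530 nm channel) was read by laser-scanning cytometry and normalized to 20 uM Triacsin C.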

Experiment [8] addresses Dual specificity protein kinase CLK4 (Homo sapiens) (UniProt Q9HAZ1). In words: qHTS Assay for Inhibitors of CDC-like Kinase 4 (Kinase-Glo Assay) (AID 1770). Note: nearly all actives have a fitted effect of over 65% in size. Note: potency is the fitted concentration of half-maximal effect. Particulars: recombinant Clk4, Kinase-Glo ATP depletion luminescence; series mostly up to 66.7 µM. The gist of the method: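 Substrate mix (RS peptide 100 uM, ATP 1 uM) dispensed, compound pinned in, then Clk4 added to 25 nM final. Incubated 4.5 h at RT; Kinase-Glo reagent added, luminescence read after 5 min.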

The target is the same in experiment [9]. In words: qHTS Assay for Inhibitors of CDC-like Kinase 4 (ADP-Glo Assay) (AID 1771). Note: nearly all actives have a fitted effect of over 70% in size. Note: potency is the fitted concentration of half-maximal effect. Particulars: recombinant CLK4, ADP-Glo luminescence; series mostly up to 80 µM. The gist of the method:
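Luminescence from ADP-Glo reports ADP produced by 25 nM Clk4 acting on 100 uM RS repeat peptide with 1 uM ATP over 1 hr at room temperature; residual ATP is depleted before ADP is converted to ATP for detection.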

The target is the same in experiment [10]. In words: qHTS Assay for Inhibitors of CDC-like Kinase 4 (ADP-FP Assay) (AID 1795). Note: nearly all actives have a fitted effect of over 60% in size. Note: potency is the fitted concentration of half-maximal effect. Particulars: Transcreener ADP fluorescence polarization; series mostly up to 50 µM. The gist of the method: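 Clk4 6.25 nM; RS peptide 100 uM; ATP 1 uM; 25 mM Tris pH 7.5, 10 mM MgCl2; 1 h reaction. ADP detected via antibody/orange tracer FP displacement; TG003 positive control.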

In experiment [11] the target is Ubiquitin carboxyl-terminal hydrolase 1 (Homo sapiens) (UniProt O94782). As to the kind of experiment: Inhibitors of USP1/UAF1: Pilot qHTS (AID 504865).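 Note: rhodamine fluorescence freed from ubiquitin-rhodamine substrate followed over time; top concentration of the series differs between compounds; % is set by controls: 0 for no effect and ±100 for the full control effect; nearly all actives have a fitted effect of over 35% in size.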 Particulars: purified USP1/UAF1, Ub-rhodamine cleavage fluorescence; series mostly up to 54.9 µM. The gist of the method: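 In 50mM HEPES pH 7.8 containing 0.5mM EDTA, 1mM TCEP, 0.1 mg/ml BSA and 0.01% Tween-20, 1nM USP1/UAF1 is exposed to compound for 15 min, then Ub-Rho (150nM final) is added and fluorescence is read over time.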
Chain of Ubiquitin carboxyl-terminal hydrolase 1 (Homo sapiens) (O94782 whole entry, looked up): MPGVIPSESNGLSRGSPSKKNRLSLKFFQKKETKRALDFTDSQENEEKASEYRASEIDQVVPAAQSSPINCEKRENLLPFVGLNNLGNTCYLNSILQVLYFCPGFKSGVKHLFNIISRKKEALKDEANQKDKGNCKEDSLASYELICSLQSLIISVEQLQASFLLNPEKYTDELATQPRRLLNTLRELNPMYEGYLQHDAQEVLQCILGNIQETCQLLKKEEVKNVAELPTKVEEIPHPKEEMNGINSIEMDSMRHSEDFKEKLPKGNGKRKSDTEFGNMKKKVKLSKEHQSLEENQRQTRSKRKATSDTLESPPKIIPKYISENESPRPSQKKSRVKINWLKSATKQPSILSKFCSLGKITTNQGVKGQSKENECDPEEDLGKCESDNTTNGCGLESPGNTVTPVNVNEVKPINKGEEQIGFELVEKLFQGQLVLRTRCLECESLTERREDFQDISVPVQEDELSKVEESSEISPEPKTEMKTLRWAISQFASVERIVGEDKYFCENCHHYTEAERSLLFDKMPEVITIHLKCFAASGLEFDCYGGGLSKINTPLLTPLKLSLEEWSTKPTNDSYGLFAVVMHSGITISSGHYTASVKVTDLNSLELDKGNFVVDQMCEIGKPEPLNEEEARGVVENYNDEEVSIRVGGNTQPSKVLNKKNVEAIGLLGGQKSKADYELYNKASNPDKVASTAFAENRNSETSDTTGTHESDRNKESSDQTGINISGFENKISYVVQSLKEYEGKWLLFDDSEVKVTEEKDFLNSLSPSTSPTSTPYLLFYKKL

A short description of experiment [12]: Primary qHTS for small molecule stabilizers of the endoplasmic reticulum resident proteome: Secreted ER Calcium Modulated Protein (SERCaMP) assay (AID 1508630). Note: % is set by controls: 0 for no effect and ±100 for the full control effect. Particulars: SH-SY5Y GLuc-SERCaMP (Gaussia luciferase released on ER calcium loss) secretion, thapsigargin, luminescence; series mostly up to 38.4 µM. Put shortly:
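GLuc-SERCaMP-expressing SH-SY5Y cells, pretreated 16 h with compound, are challenged with thapsigargin to empty ER calcium stores; after 4 h, coelenterazine is added directly to the medium and luminescence is imaged.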

Experiment [13] can be described thus: Stat Signaling Pathway (AID 446; active = well fitted curve in either direction with a large enough effect, not every such curve was filed as active;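 note: ME-180 cervical cancer cells given 40 pM IL-6 alongside compound; SIE-controlled beta-lactamase reporter measured as 460/530 nm FRET emission ratio; % is set by controls: 0 for no effect and ±100 for the full control effect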). Particulars: ME-180 SIE beta-lactamase reporter, IL-6 stimulated, 5 h; at 7.69 µM (top of the series) unless noted. Put shortly: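 ME-180 cells carrying a SIE-driven beta-lactamase reporter are stimulated with 40 pM IL-6 for 5 h at 37C in the presence of compound. The 460/530 nm FRET substrate ratio is read after 2.5 h at RT. Data are normalised to 300 pM IL-6 and to 125 nM JAK inhibitor controls.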

Experiment [14] deals with Cytochrome P450 3A4 (Homo sapiens) (UniProt P08684). As to the kind of experiment: qHTS Assay for Inhibitors and Substrates of Cytochrome P450 3A4 (AID 884). Note: potency is the fitted concentration of half-maximal effect; nearly all actives have a fitted effect of over 50% in size. Particulars: recombinant CYP3A4, Luciferin-PPXE luminescence; series mostly up to 57.1 µM. The gist of the method: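 20 nM human CYP3A4 with 25 uM Luciferin-PPXE (at KM) in 200 mM KPO4, preincubated 10 min with compound; NADPH regeneration started a 60 min RT reaction. Luciferin detected by luminescence, normalized to 57 uM ketoconazole as full inhibition.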
Chain of Cytochrome P450 3A4 (Homo sapiens) (P08684 whole entry, looked up): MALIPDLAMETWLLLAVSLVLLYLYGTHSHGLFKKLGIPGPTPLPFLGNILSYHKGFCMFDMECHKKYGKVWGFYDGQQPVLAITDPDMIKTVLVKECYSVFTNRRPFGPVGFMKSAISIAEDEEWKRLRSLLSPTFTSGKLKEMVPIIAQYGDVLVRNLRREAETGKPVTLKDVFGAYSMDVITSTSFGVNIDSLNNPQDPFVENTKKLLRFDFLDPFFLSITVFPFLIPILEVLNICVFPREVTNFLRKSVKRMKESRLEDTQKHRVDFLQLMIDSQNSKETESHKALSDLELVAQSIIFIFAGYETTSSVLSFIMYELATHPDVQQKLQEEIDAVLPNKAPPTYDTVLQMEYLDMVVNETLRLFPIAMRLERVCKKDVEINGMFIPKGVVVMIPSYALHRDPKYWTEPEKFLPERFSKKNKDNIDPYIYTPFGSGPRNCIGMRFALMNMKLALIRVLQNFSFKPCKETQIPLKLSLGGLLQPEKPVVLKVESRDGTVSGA

The target is the same in experiment [15]. As to the kind of experiment: qHTS Assay for Activators of Cytochrome P450 3A4 (AID 885). Note: nearly all actives have a fitted effect of over 65% in size. Particulars: recombinant CYP3A4, Luciferin-PPXE luminescence, 60 min; series mostly up to 57.1 µM. Put shortly:
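Human CYP3A4 (20 nM) with Luciferin-PPXE at 25 uM (its KM) in 200 mM KPO4; 10 min compound preincubation, then NADPH regeneration and 60 min reaction at RT. Luciferin read by luminescence; normalized to 57 uM ketoconazole full inhibition.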

Experiment [16] in a line: AP1 Signaling Pathway (AID 357; active = well fitted curve in either direction with a large enough effect, not every such curve was filed as active;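 note: ME-180 reporter cells stimulated with EGF at its EC50 level; % is set by controls: 0 for no effect and ±100 for the full control effect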). Particulars: ME-180 (cervical carcinoma) AP-1-bla reporter, EGF-induced, beta-lactamase ratio, 5 h; at 7.69 µM (top of the series) unless noted. The gist of the method:
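A ratiometric CCF4 readout (405 nm excitation; 460 and 530 nm emission) quantified AP-1-driven beta-lactamase in ME-180 cells after 5 h with compound and EC50 EGF; AC50 values were derived for activators and inhibitors.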

Experiment [17] in a line: NFAT Signaling Pathway (AID 444; active = well fitted curve in either direction with a large enough effect, not every such curve was filed as active). Particulars: Jurkat NFAT-bla M1, carbachol, beta-lactamase ratio, 5 h; at 7.69 µM (top of the series) unless noted. The gist of the method:
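Jurkat cells with NFAT-driven β-lactamase reporter and co-expressed M1 receptor, stimulated with carbachol (final 1 uM, ~EC50), compound titration, 5 h at 37 °C. CCF4 loaded 1 h at RT; 460/530 nm ratio gave %activity and AC50.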

Where [18] appears, read: measured here: cell count channel max response.
Where [19] appears, read: measured here: lipid channel max response.

This is an account of results in PubChem BioAssay (NCATS).

Inconclusive results are not listed. Activity calls are given as the source filed them. Unless noted, calls come from the whole dose curve; as a rule, active = well fitted curve in the direction sought with a large enough effect; inconclusive = small, poorly fitted or top-dose-only effect, or another doubt; inactive = no such curve, though single readings can be large; an effect the other way counts as inactive or inconclusive.

Chain of Glucocorticoid receptor (Homo sapiens) (P04150 whole entry, looked up, the tested form may be a part): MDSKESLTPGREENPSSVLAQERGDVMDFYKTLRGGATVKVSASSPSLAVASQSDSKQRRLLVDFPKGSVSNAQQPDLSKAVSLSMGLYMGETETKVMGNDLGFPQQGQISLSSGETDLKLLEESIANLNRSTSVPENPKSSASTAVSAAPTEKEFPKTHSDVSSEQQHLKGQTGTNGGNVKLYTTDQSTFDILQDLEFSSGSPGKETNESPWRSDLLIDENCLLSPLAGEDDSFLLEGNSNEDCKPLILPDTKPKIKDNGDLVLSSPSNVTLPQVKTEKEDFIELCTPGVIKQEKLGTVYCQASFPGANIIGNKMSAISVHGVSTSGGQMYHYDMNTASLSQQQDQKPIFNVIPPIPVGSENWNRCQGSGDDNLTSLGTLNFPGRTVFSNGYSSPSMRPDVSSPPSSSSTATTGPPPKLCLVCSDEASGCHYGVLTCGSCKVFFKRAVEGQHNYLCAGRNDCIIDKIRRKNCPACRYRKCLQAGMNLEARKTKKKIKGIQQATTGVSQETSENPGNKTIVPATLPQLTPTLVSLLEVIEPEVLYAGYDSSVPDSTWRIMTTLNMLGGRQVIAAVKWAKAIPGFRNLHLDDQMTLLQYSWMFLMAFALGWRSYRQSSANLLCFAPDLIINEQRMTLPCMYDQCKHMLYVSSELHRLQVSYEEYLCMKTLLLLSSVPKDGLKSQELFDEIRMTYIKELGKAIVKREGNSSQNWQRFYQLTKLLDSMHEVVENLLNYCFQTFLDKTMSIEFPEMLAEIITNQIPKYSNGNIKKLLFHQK
Chain of Cytochrome P450 1A2 (Homo sapiens) (P05177 whole entry, looked up): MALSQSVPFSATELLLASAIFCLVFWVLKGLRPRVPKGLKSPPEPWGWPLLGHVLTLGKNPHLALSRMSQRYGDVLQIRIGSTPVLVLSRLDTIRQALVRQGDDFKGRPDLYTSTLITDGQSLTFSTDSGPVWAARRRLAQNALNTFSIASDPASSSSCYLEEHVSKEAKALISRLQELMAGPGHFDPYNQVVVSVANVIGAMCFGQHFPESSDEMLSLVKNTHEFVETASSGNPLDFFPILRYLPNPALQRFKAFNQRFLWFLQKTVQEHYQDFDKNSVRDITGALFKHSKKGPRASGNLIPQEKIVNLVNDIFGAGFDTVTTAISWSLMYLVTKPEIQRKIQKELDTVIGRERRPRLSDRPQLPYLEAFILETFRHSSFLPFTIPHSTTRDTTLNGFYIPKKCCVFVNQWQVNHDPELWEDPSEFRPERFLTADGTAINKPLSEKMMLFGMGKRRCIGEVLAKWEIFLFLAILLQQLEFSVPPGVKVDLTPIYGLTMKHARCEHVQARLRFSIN
Chain of Dual specificity protein kinase CLK4 (Homo sapiens) (Q9HAZ1 whole entry, looked up): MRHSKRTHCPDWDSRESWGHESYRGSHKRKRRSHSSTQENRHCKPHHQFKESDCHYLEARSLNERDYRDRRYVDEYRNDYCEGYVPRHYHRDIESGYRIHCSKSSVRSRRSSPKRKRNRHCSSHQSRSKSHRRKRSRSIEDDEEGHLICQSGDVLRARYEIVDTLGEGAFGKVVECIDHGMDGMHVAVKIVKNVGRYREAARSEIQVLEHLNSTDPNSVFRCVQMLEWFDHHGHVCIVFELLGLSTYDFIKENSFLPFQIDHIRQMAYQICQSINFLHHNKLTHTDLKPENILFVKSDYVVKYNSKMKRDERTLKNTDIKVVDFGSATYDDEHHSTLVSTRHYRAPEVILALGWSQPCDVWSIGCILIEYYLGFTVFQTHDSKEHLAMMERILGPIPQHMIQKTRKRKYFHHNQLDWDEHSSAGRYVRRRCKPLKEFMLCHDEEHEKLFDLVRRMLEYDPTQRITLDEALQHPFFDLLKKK
Chain of Lysosomal acid glucosylceramidase (Homo sapiens) (P04062 whole entry, looked up): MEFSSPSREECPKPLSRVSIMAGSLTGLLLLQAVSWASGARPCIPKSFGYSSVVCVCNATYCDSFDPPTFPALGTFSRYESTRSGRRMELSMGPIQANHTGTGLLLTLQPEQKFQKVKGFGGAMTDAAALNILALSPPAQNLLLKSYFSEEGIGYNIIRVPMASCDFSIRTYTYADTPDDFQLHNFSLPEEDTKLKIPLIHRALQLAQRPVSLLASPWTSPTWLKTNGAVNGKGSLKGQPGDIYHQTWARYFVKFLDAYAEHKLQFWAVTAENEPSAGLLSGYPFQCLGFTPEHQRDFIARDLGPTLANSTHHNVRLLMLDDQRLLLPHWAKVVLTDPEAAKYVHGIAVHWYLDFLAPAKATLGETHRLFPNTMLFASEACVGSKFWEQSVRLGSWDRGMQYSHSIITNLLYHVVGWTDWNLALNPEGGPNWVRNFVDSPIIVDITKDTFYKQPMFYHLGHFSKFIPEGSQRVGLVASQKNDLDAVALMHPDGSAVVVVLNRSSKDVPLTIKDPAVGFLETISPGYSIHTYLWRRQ
Chain of 3',5'-cyclic-AMP phosphodiesterase 4B (Homo sapiens) (Q07343 whole entry, looked up): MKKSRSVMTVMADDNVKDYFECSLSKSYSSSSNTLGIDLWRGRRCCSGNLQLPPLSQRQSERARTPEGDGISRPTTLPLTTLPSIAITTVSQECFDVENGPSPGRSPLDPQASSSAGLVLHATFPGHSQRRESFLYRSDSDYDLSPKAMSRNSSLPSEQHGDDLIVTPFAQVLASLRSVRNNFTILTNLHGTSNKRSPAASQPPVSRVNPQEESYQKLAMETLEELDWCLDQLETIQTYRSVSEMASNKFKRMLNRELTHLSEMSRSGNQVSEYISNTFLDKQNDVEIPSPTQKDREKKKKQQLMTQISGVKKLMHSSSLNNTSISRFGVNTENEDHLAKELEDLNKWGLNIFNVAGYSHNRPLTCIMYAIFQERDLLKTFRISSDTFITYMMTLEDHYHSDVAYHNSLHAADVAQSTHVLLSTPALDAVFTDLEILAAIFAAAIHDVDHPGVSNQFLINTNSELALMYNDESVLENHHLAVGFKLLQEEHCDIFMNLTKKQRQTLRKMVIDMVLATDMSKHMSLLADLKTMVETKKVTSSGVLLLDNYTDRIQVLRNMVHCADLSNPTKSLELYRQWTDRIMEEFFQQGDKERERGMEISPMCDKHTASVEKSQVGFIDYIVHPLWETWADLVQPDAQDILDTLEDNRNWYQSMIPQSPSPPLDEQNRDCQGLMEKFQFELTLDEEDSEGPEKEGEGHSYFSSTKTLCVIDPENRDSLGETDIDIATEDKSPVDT

Regarding `O=c1c(-c2ccc(Cl)cc2)nc2cnc(N3CCOCC3)nc2n1-c1ccccc1`, the Potency in [1] is > 11.4 µM (inactive); in [2], 2 µM (active); in experiment [3], > 9.22 µM (inactive); in experiment [4] it was > 46 µM (inactive). Also, the compound was classed as inactive in [5]. In addition, the Potency entry in experiment [6], in experiment [8], in experiment [9], in experiment [10], in experiment [11] and in experiment [12] was “inactive” each time. Also, the activity change, negative = inhibition in experiment [7] is -3% (inactive). Also, the max response came to 25.3% in experiment [7] (setting [18]) and 19.1% in [7] (setting [19]).

`CS(=O)(=O)Nc1cccc(-c2ccc3ncnc(Nc4ccccc4)c3c2)c1`: the Potency in experiment [1] is > 11.4 µM (inactive); in experiment [2], 1 µM (active); in experiment [3], > 46 µM (inactive); in experiment [4] it was > 46 µM (inactive); in experiment [8], 15.8 µM (active); in experiment [9], 14.1 µM (active). Further, in experiment [10], the Potency is 14.1 µM (active). In addition, the activity, negative = inhibition in experiment [13] was -2.27% (inactive). Moreover, in [5], the compound was called inactive. Also, the Potency entry in [6], in experiment [11] and in experiment [12] was “inactive” throughout. Further, in experiment [7], the activity change, negative = inhibition was 5.6% (inactive). Besides, the max response in experiment [7] (setting [18]) is 6.09%; in [7] (setting [19]), 11.8%.

On to `O=c1c(-c2ccc(Cl)cc2)nc2cnc(N3CCNCC3)nc2n1Cc1cccs1`, for which the Potency is > 11.4 µM (inactive) in experiment [1]; 12.6 µM (active) in experiment [2]; > 9.22 µM (inactive) in experiment [3]; > 46 µM (inactive) in [4]; 5.01 µM (active) in experiment [14]. Also, the Potency entry in experiment [6], in [15], in experiment [8], in experiment [9], in experiment [10] and in experiment [12] was “inactive” each time. For the same compound, the activity change, negative = inhibition in experiment [7] was 0.33% (inactive). The max response in [7] (setting [18]) was -11.5%; in [7] (setting [19]) it was -12.6%.

Regarding `CCNc1ncc2nc(-c3ccccc3)c(=O)n(C[C@H]3CCCO3)c2n1`, the Potency is > 11.4 µM (inactive) in experiment [1], > 9.22 µM (inactive) in experiment [3] and > 46 µM (inactive) in experiment [4]. The activity change, negative = inhibition in [16] was 0.0155% (inactive); in [7], -15.5% (inactive). In addition, in [5], the outcome was inactive. The figures for the max response in [7] (setting [18]) and in experiment [7] (setting [19]) were 3.11% and -10%, respectively. Also, the Potency entry in [8], in experiment [9], in [10], in [11] and in [12] was “inactive” throughout.

In the case of `COc1ccc(-c2nc3cnc(Nc4ccccc4)nc3n(Cc3cccs3)c2=O)cc1`, the Potency in experiment [1] is > 11.4 µM (inactive); in experiment [3], > 9.22 µM (inactive); in experiment [4], > 46 µM (inactive). The activity change, negative = inhibition in experiment [16] is 19.7% (inactive); in experiment [17] it was 23.4% (inactive); in experiment [7] it was 0.81% (inactive). Besides, the compound was called inactive in experiment [5]. The Potency result in experiment [6], in experiment [8], in experiment [9], in experiment [10], in experiment [11] and in experiment [12] was “inactive” each time. Further, the max response in experiment [7] (setting [18]) was determined as 23.8%; in experiment [7] (setting [19]), 23.5%.

As for `CN(C)Cc1ccccc1-c1cncnc1Nc1ccccc1`, the Potency in [1] is > 11.4 µM (inactive); in experiment [3] it was > 46 µM (inactive); in experiment [4] it was > 46 µM (inactive). Moreover, the activity change, negative = inhibition was 7.98% (inactive) in [16] and 5.53% (inactive) in experiment [7]. Moreover, in [13], the activity, negative = inhibition was 13.5% (inactive). The result in experiment [5] was inactive. The Potency entry in experiment [6], in experiment [8], in [9], in experiment [10], in [11] and in experiment [12] was “inactive” each time. The max response in experiment [7] (setting [18]) came out at 18.6%; in experiment [7] (setting [19]) it was 26.9%.
